High-throughput results as filed in PubChem.
Compounds with a hit are over-represented: about 4.2% of the library has one in this group of screens.
D1 PAM – enhances dopamine response at the human D1 receptor; P21728; HEK293 TREx D1 cells, calcium flux, dopamine EC20 potentiation; potentiation, % at 10 µM; 0.036% of 360,000 active; in the data active means potentiation above about 30%; further: 0% is about no effect
D1 antagonist – blocks dopamine activation of the human D1 receptor; HEK293 TREx D1 cells, calcium flux, dopamine EC80; hits give low values; 3.2% of 360,000 active; activity change, negative = inhibition, % at 10 µM; AID 504652; in the data active means activity change below about -30%; further: on the % scale 0 is the no-effect control and ±100 the full control effect
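Antagonism measured as reduced calcium response to an EC80 dopamine addition following 180 s compound pre-read; cells were inducible HEK293 Trex D1 plated overnight at 30 C, read kinetically at 1 cycle/sec.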
D1 ag – activates the human D1 dopamine receptor; HEK293 T-REx D1 cells, calcium flux, agonist mode; activation, % at 2 µM; 1% of 360,000 active; in the data active means activation above about 30%; further: 0% is about no effect
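Agonism was scored from calcium flux recorded over 180 s (1 read/s) after pintool compound addition, following a 10-cycle baseline. Cells were inducible force-coupled HEK293 TREx D1, plated overnight at 30 C and loaded with no-wash calcium dye.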
TRPV1 ag – human TRPV1 agonism | Q8NER1 | TRPV1-expressing cells, Fluo-8 calcium influx, agonist mode | activation, % at 8.33 µM | 0.19% of 320,000 active | AID 540275; in the data active means activation above about 80%; inconclusive means between about 30% and that limit; further: 0% is about no effect
Target sequence (Q8NER1 whole entry, looked up): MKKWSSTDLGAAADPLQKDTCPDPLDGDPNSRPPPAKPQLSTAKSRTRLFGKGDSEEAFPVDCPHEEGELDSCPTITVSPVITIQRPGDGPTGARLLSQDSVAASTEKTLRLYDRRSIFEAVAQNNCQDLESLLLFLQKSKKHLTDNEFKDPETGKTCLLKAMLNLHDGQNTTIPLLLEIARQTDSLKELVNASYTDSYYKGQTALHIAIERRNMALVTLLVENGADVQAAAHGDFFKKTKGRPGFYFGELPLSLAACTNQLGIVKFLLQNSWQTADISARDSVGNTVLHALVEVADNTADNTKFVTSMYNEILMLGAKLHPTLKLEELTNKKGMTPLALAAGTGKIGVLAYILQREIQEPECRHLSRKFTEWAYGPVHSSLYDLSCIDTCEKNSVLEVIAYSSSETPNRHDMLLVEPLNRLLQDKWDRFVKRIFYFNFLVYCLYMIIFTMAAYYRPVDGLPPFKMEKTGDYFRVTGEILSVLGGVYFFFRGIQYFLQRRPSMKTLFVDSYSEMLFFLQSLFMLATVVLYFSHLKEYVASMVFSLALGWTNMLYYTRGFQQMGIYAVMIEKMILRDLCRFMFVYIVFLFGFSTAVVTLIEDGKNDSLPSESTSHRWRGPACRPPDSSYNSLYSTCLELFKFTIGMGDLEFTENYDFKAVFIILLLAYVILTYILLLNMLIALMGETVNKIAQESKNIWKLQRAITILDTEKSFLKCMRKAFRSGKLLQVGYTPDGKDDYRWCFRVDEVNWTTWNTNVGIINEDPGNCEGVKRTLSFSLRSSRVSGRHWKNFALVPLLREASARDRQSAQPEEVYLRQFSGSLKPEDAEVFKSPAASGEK
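TRPV1-expressing cells were cultured overnight at 35.5C and loaded with Fluo-8 calcium dye for 40 to 90 min at room temperature. After a 10 s baseline, compound was added and calcium influx was read kinetically for 3 min (ex 480/em 520 nm).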
TRPV1 PAM – potentiators of human vanilloid receptor 1 (TRPV1); 0.02% of 320,000 active; TRPV1-expressing cells, Fluo-8 calcium influx, capsaicin EC20 potentiation; Q8NER1; potentiation, % at 8.33 µM; in the data active means potentiation above about 80%; inconclusive means between about 30% and that limit; further: 0% is about no effect
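Fluo-8 calcium influx in TRPV1-expressing cells, kinetic read (ex 480/em 520 nm). Compound added and read 3 min for agonist activity, followed by capsaicin at EC20 final and 2 min further read for enhancement.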
Starred values were filed as active, the others as inactive; ? = inconclusive; . = no result given.

SMILES	D1 PAM	D1 antagonist	D1 ag	TRPV1 ag	TRPV1 PAM
Cc1cccc(C)c1-n1c(C)cc(/C=N/NC(N)=S)c1C	-4	1	2	-3	-2
COc1ccc(N2CC(NC(=O)c3cccs3)CC2=O)cc1OC (stereo not given)	4	.	2	.	.
CCCOc1ccc(NC(=O)CC2C(=O)N(CC)C(=S)N2CCCN2CCN(Cc3ccccc3)CC2)cc1 (stereo not given)	-7	-34*	13	8	-7
CCOc1ccc(C2=C/C(=C/c3cccnc3)C(=O)O2)cc1	-2	-14	65*	.	.
NS(=O)(=O)c1ccc(CCNCc2ccccc2OCc2ccc(F)cc2)cc1	-17	-40*	41*	7	-10
CCc1ccccc1NC(=O)c1ccc2c(c1)nnn2C1CCCC1	0	-30*	5	.	.
CN(C)c1cc(Nc2ccc(O)cc2)c([N+](=O)[O-])c2nonc12	-2	8	5	-4	-6
Cc1ccc(S(=O)(=O)CCC(=O)OC(C)C(=O)NC2CCCCC2C)cc1 (stereo not given)	-1	-42*	2	10	-27
CCSc1nnc([C@H](Cc2ccccc2)NC(=O)OC(C)(C)C)o1	-1	.	1	15	-9
CCN(CC)S(=O)(=O)c1ccc(NC2CCCc3ccccc32)nc1 (stereo not given)	-7	-31*	5	13	-8
N#Cc1ccccc1NC(=O)CSc1nnc(N)s1	-2	-2	1	.	.
CCOCCCN(C(=O)Nc1ccc(CC)cc1)C1CCN(C(C)=O)CC1	-1	6	3	-2	1
CCn1nc(C)c(CCN(C)C(=O)Nc2cc(Cl)ccc2C)c1C	0	6	0	.	.
Fc1cc(F)c(C2SCCN2C(=S)Nc2cccc(C(F)(F)F)c2)c(F)c1 (stereo not given)	-4	0	77*	?	20
CCN(CC)C(=O)CSC(Nc1ccc(F)cc1)=C(C#N)C#N	0	-16	6	-1	6
Cc1ccc(NC(=O)c2ccc(CN3CCc4ccccc4C3)cc2)cc1	-4	-33*	4	?	-1
Cn1c(C(=O)O)cc2cc(Oc3ccccc3)ccc21	0	12	3	-8	-1
CCC(=O)N1CCc2cc(Br)cc(S(=O)(=O)N3CCN(c4ccccc4OC)CC3)c21	1	3	2	.	.
CNC(=O)C(=O)Nc1c(C)cc(C)cc1C	1	-36*	4	1	13
Cc1ccc2[nH]c(=O)c3cc(C(=O)N4CCN(c5ccccc5)CC4)sc3c2c1	3	9	-1	.	.
CCOC(=O)c1c(C)[nH]c(C(=O)OC)c1CCC(=O)OC	-3	-36*	1	-8	?
O=C(O)CC1SC(=Nc2ccccc2)N(c2ccccc2)C1=O (stereo not given)	-5	-31*	-1	2	11
Cc1ccccc1-c1ncc(CN2CCC(CO)(CCCc3ccccc3)CC2)cn1	-3	-55*	10	-4	12
CCN(CC)c1cc2c(cc1F)c(=O)c(S(=O)(=O)c1ccc(OC)cc1)cn2CC	2	2	1	.	.
COc1cccc2cc(C(=O)N3CCN(c4ccccn4)CC3)c(=O)oc12	3	-37*	9	-2	6
SMILES	D1 PAM	D1 antagonist	D1 ag	TRPV1 ag	TRPV1 PAM
CN(Cc1ccccc1)C(=O)COc1ccc(Br)cc1Cl	2	2	1	24	0
CC1CCN(c2cc3c(cc2F)c(=O)c(S(=O)(=O)c2cccc(Cl)c2)cn3Cc2ccccc2)CC1	-1	9	0	.	.
CC(C)(C)c1ccccc1OCCOCCNCc1ccccc1	-1	-21	36*	22	-9
Cc1ccc(Cl)cc1N1CCN(CCCNC(=O)c2ccc3nc(N4CCCCC4)sc3c2)CC1	2	-3	1	.	.
Cc1ccccc1OCC(=O)N/N=C/c1c(C)nn(-c2ccccc2)c1Cl	-15	-55*	0	2	0
COC(=O)c1[nH]c2ccccc2c1NS(=O)(=O)c1ccc(F)c(C)c1	-7	-48*	1	11	-13
CCN(CC)CCCNC(=O)CCCn1c(=O)[nH]c2ccc(Br)cc2c1=O	3	-31*	0	.	.
Cc1cc(Cl)ccc1NC(=O)CN1C(=O)COc2ccc(S(=O)(=O)N3CCC(C)CC3)cc21	-1	9	2	.	.
C=CCc1ccccc1OCC(O)CN1CCN(Cc2ccc3c(c2)OCO3)CC1 (stereo not given)	-10	-71*	14	7	-30
NC(=S)n1[nH]c(-c2ccc([N+](=O)[O-])cc2)c(N=Nc2ccccc2[N+](=O)[O-])c1=O	-12	-51*	2	-1	12
COc1cccc(-c2ccc(NC(=O)C3CCCN(CCCn4nc(C)cc4C)C3)cc2)c1 (stereo not given)	-7	-21	41*	4	-2
COc1ccc(/C=N\NC(=O)CC(=O)Nc2cccc(Cl)c2)cc1OC	0	-51*	-1	6	-3
CC(=O)NC/C(C)=N\Nc1ccc([N+](=O)[O-])cc1	-4	1	35*	3	18
CC(=O)c1c(C)[nH]c(C(=O)COC(=O)c2ccc(Cl)nc2)c1C	-6	-41*	12	3	-9
Cc1ccc(NC(=O)Cn2c(=O)n(CCC(=O)NCc3ccc4c(c3)OCO4)c(=O)c3sccc32)c(C)c1	0	-34*	2	.	.
COc1ccc(CCn2c(C(C)C)nc3c(c(=O)c4ccccc4n3C)c2=O)cc1	-5	-16	140*	12	-9
COc1ccccc1S(=O)(=O)Cc1ccc(C(=O)NCc2ccc(C)cc2)o1	-11	-23	1	-4	-16
Cc1c(C(=O)Nc2cccc(C(F)(F)F)c2)sc2nc3n(c(=O)c12)CCCC3	-1	7	36*	.	.
Cc1cc(NC(=O)COC(=O)CCCOc2ccc(Cl)cc2C)no1	-10	-30*	3	17	-14
COC(=O)C1=C(C)N(Cc2ccccc2)C(=NCC2CC2)N[C@H]1c1ccccc1	2	-7	1	-1	5
COc1ccccc1CNC(=O)CN(C)c1nn2c(=O)cc(C)nc2s1	-1	7	3	.	.
Cc1nnc(SCC(=O)NC2CCCc3c2cnn3-c2ccccc2F)o1 (stereo not given)	-1	-39*	1	0	0
COc1ccc(N2CC(NC(=O)COc3ccc4ccccc4c3)CC2=O)cc1 (stereo not given)	-3	.	8	.	.
COc1ccccc1CN1CCC(CNC(=O)c2cnn(-c3ccc(C)c(C)c3)c2C2CCN(C(=O)OC(C)(C)C)CC2)CC1	2	27	9	.	.
